Drawing on PubChem BioAssay (NCI), this text covers growth inhibition for 8 molecules.

Assay [1] can be described thus: NCI Yeast Anticancer Drug Screen. Data for the rad50 strain (AID 155).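 Also: 0% = growth of vehicle-only cultures of the same strain.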 The settings on record: S. cerevisiae rad50 strain growth inhibition, stronger effect = higher value. The essentials: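 Vehicle-treated cultures provide the reference for the growth inhibition reported for compound-exposed, repair-deficient yeast.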
The nature of assay [2]: NCI Yeast Anticancer Drug Screen. Data for the mec2-1 strain (AID 157). The settings on record: S. cerevisiae mec2-1 strain, stronger effect = higher value. The essentials: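 Each compound was tested on mec2-1 yeast, a strain altered in DNA damage repair or cell cycle control. Growth inhibition is reported relative to vehicle.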
Assay [3] can be described thus: NCI Yeast Anticancer Drug Screen. Data for the sgs1 mgt1 strain (AID 161).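 Also: 0% = growth of cultures given vehicle only.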 The settings on record: S. cerevisiae sgs1 mgt1 strain, stronger effect = higher value. The essentials:
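Inhibition of yeast growth, normalised to vehicle-treated controls, is reported for a strain bearing genetic alterations in DNA damage repair.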

Assay [4] can be described thus: NCI Yeast Anticancer Drug Screen. Data for the cln2 rad14 strain (AID 165).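 Also: 0% = growth equal to vehicle treated cultures.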 The settings on record: S. cerevisiae cln2 rad14 strain, stronger effect = higher value. The essentials: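 Test compounds were added to cln2 rad14 yeast cultures; inhibition of growth was then determined by comparison with vehicle treatment.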
Assay [5] can be described thus: NCI Yeast Anticancer Drug Screen. Data for the bub3 strain (AID 167). The settings on record: S. cerevisiae bub3 mutant strain, stronger effect = higher value. The essentials: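 Mutant yeast screening strain plus compound; vehicle-treated cultures serve as the 0% inhibition reference.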
Assay [6] can be described thus: NCI Yeast Anticancer Drug Screen. Data for the mlh1 rad18 strain (AID 175). The settings on record: S. cerevisiae mlh1 rad18 strain growth inhibition, stronger effect = higher value. Put shortly: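 Inhibition values reflect reduced growth of mutant yeast versus vehicle-treated controls following compound exposure; the mutations affect DNA damage repair.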
Setting [7] is: at 5.0 µM (retest, dose inferred, filed as 0.5).
[8] abbreviates: at 50.0 µM (retest, dose inferred, filed as 5.0).

Each structure is given as a SMILES string. Values joined by “and” are separate entries in the source; they are usually repeats but may differ in a detail not shown here. Equal values may be shown once. The panel holds about 79,000 compounds, 15% with a hit somewhere; the sample as a whole holds those more often. Some structures have more than one record in an assay (separate samples or runs), and their calls can disagree. Active and inactive are the calls of the source. Rule as the data show it: active = growth inhibition above about 70%; inactive = the rest.

With `CCN(CC)C(=S)S`, the growth inhibition was 66% (inactive) in assay [1] (setting [7]); 99% (active) in assay [1] (setting [8]); 48.6% (inactive) and 99.3% (active) in assay [1] (at 50.0 µM); 66% (inactive) in assay [2] (setting [7]); 99% (active) in assay [2] (setting [8]); 28% (inactive) and 99.5% (active) in assay [2] (at 50.0 µM). Besides, the growth inhibition was 58% (inactive) in assay [3] (setting [7]); 99% (active) in assay [3] (setting [8]); 34.9% (inactive) and 99.5% (active) in assay [3] (at 50.0 µM); 8% (inactive) in assay [4] (setting [7]); 99% (active) in assay [4] (setting [8]); 21.3% (inactive) and 98.8% (active) in assay [4] (at 50.0 µM). The growth inhibition is 65% (inactive) in assay [5] (setting [7]); 99% (active) in assay [5] (setting [8]); 8.05% (inactive) and 99.5% (active) in assay [5] (at 50.0 µM); 75% (active) in assay [6] (setting [7]); 99% (active) in assay [6] (setting [8]); 26.8% (inactive) and 99.5% (active) in assay [6] (at 50.0 µM).
Consider `C[C@]12Cc3conc3C(O)=C1CC[C@@H]1C2CC[C@@]2(C)C1CC[C@@H]2O` (some centres undefined), for which the growth inhibition is 2% (inactive) in assay [1] (setting [7]); 5% (inactive) in assay [1] (setting [8]); 81.3% (active) in assay [1] (at 50.0 µM); 0% (inactive) in assay [2] (setting [7]); 0% (inactive) in assay [2] (setting [8]); 63.5% (inactive) in assay [2] (at 50.0 µM). Moreover, the growth inhibition in assay [3] (setting [7]) is 1% (inactive); in assay [3] (setting [8]), 35% (inactive); in assay [3] (at 50.0 µM) it was 57.1% (inactive); in assay [4] (setting [7]) it was 1% (inactive); in assay [4] (setting [8]), 24% (inactive); in assay [4] (at 50.0 µM) it was 55.2% (inactive). In addition, the growth inhibition in assay [5] (setting [7]) is -49% (inactive); in assay [5] (setting [8]), 3% (inactive); in assay [5] (at 50.0 µM) it was 71.2% (active); in assay [6] (setting [7]), -1% (inactive); in assay [6] (setting [8]), 15% (inactive); in assay [6] (at 50.0 µM), 78.2% (active).
On to `CCOP(=O)(OCC)Oc1ccc([N+](=O)[O-])cc1`, for which the growth inhibition in assay [1] (setting [7]) is 8% (inactive); in assay [1] (setting [8]), -5% (inactive); in assay [1] (at 50.0 µM) it was 0.55% (inactive); in assay [2] (setting [7]) it was -10% (inactive); in assay [2] (setting [8]) it was -13% (inactive); in assay [2] (at 50.0 µM), 2.65% (inactive). The growth inhibition was 12% (inactive) in assay [3] (setting [7]); 16% (inactive) in assay [3] (setting [8]); -7% (inactive) in assay [3] (at 50.0 µM); 6% (inactive) in assay [4] (setting [7]); 7% (inactive) in assay [4] (setting [8]); 38.7% (inactive) in assay [4] (at 50.0 µM). Moreover, the growth inhibition is -4% (inactive) in assay [5] (setting [7]); 14% (inactive) in assay [5] (setting [8]); 9.8% (inactive) in assay [5] (at 50.0 µM); 13% (inactive) in assay [6] (setting [7]); 4% (inactive) in assay [6] (setting [8]); 3.55% (inactive) in assay [6] (at 50.0 µM).
On to `COC1=CC(C)(C)C=C([Se][Se]C2=CC(C)(C)C=C(OC)C2=O)C1=O`, for which the growth inhibition in assay [1] (setting [7]) is 82% (active); in assay [1] (setting [8]) it was 79% (active); in assay [1] (at 50.0 µM), 83.5% (active); in assay [2] (setting [7]), 83% (active); in assay [2] (setting [8]) it was 76% (active); in assay [2] (at 50.0 µM) it was 88.9% (active). Also, the growth inhibition was 86% (active) in assay [3] (setting [7]); 87% (active) in assay [3] (setting [8]); 83% (active) in assay [3] (at 50.0 µM); 77% (active) in assay [4] (setting [7]); 75% (active) in assay [4] (setting [8]); 68.5% (inactive) in assay [4] (at 50.0 µM). Besides, the growth inhibition in assay [5] (setting [7]) was 71% (active); in assay [5] (setting [8]), 61% (inactive); in assay [5] (at 50.0 µM), 64.7% (inactive); in assay [6] (setting [7]), 81% (active); in assay [6] (setting [8]) it was 79% (active); in assay [6] (at 50.0 µM), 85.5% (active).
In the case of `CC/C(=C(/CC)c1ccc(OP(N)(=O)N(CCCl)CCCl)cc1)c1ccc(OP(N)(=O)N(CCCl)CCCl)cc1` (centres undefined), the growth inhibition in assay [1] (setting [7]) is 18% (inactive); in assay [1] (setting [8]) it was 33% (inactive); in assay [1] (at 50.0 µM) it was 17.1% (inactive); in assay [2] (setting [7]), -5% (inactive); in assay [2] (setting [8]), 26% (inactive); in assay [2] (at 50.0 µM), 5.6% (inactive). Further, the growth inhibition is 2% (inactive) in assay [3] (setting [7]); 42% (inactive) in assay [3] (setting [8]); 34.7% (inactive) in assay [3] (at 50.0 µM); 3% (inactive) in assay [4] (setting [7]); 31% (inactive) in assay [4] (setting [8]); -9.95% (inactive) in assay [4] (at 50.0 µM). In addition, the growth inhibition in assay [5] (setting [7]) is 29% (inactive); in assay [5] (setting [8]) it was 34% (inactive); in assay [5] (at 50.0 µM), 0.1% (inactive); in assay [6] (setting [7]) it was 26% (inactive); in assay [6] (setting [8]) it was 51% (inactive); in assay [6] (at 50.0 µM), 66.8% (inactive).
As for `COc1cc(OC)c(OC)cc1/C=C/[N+](=O)[O-]`, the growth inhibition in assay [1] (setting [7]) was 35% (inactive); in assay [1] (setting [8]) it was 64% (inactive); in assay [1] (at 50.0 µM) it was 85.9% (active); in assay [2] (setting [7]), 24% (inactive); in assay [2] (setting [8]) it was 85% (active); in assay [2] (at 50.0 µM) it was 90.9% (active). Also, the growth inhibition in assay [3] (setting [7]) is 46% (inactive); in assay [3] (setting [8]), 85% (active); in assay [3] (at 50.0 µM), 90.8% (active); in assay [4] (setting [7]), 9% (inactive); in assay [4] (setting [8]), 39% (inactive); in assay [4] (at 50.0 µM), 77.8% (active). For the same molecule, the growth inhibition in assay [5] (setting [7]) was 12% (inactive); in assay [5] (setting [8]), 67% (inactive); in assay [5] (at 50.0 µM) it was 94.8% (active); in assay [6] (setting [7]) it was 71% (active); in assay [6] (setting [8]) it was 91% (active); in assay [6] (at 50.0 µM) it was 92% (active).
Regarding `COc1cc(N(CCCl)CCCl)ccc1C=Nc1cccc(Cl)c1`, the growth inhibition in assay [1] (setting [7]) is 5% (inactive); in assay [1] (setting [8]) it was 45% (inactive); in assay [1] (at 50.0 µM), 84% (active); in assay [2] (setting [7]) it was -6% (inactive); in assay [2] (setting [8]) it was 51% (inactive); in assay [2] (at 50.0 µM), 62.6% (inactive). In addition, the growth inhibition in assay [3] (setting [7]) was 1% (inactive); in assay [3] (setting [8]), 7% (inactive); in assay [3] (at 50.0 µM) it was 94% (active); in assay [4] (setting [7]) it was 0% (inactive); in assay [4] (setting [8]), 20% (inactive); in assay [4] (at 50.0 µM) it was 81.6% (active). Further, the growth inhibition was 0% (inactive) in assay [5] (setting [7]); 14% (inactive) in assay [5] (setting [8]); 87% (active) in assay [5] (at 50.0 µM); 17% (inactive) in assay [6] (setting [7]); 87% (active) in assay [6] (setting [8]); 94.2% (active) in assay [6] (at 50.0 µM).
In the case of `CC(Br)CN(CC(C)Br)c1ccc2c(c1)Cc1ccccc1-2` (centres undefined), the growth inhibition in assay [1] (setting [7]) was 12% (inactive); in assay [1] (setting [8]) it was 73% (active); in assay [1] (at 50.0 µM), 82.8% (active); in assay [2] (setting [7]) it was 2% (inactive); in assay [2] (setting [8]), 69% (inactive); in assay [2] (at 50.0 µM) it was 70.4% (active). Further, the growth inhibition was 8% (inactive) in assay [3] (setting [7]); 87% (active) in assay [3] (setting [8]); 93.2% (active) in assay [3] (at 50.0 µM); -16% (inactive) in assay [4] (setting [7]); 85% (active) in assay [4] (setting [8]); 56.3% (inactive) in assay [4] (at 50.0 µM). For the same molecule, the growth inhibition was -7% (inactive) in assay [5] (setting [7]); 92% (active) in assay [5] (setting [8]); 85.5% (active) in assay [5] (at 50.0 µM); 2% (inactive) in assay [6] (setting [7]); 82% (active) in assay [6] (setting [8]); 91.7% (active) in assay [6] (at 50.0 µM).
